# Source: PubChem BioAssay (NCATS)
# Records with an inconclusive call do not appear. Unmarked numbers belong to inactive results. Activity calls are given as the source filed them. Calls follow the shape of the dose curve; as a rule, active = well fitted inhibition curve with a large enough effect; inconclusive = small, poorly fitted or top-dose-only effect; inactive = flat fitted curve, though single readings scatter.
# Tests used:
# [1] = tested on: HEK293; assay: Cytotoxic Profiling of Annotated Libraries Using Quantitative High-Throughput Screening (AID 1296008); details: Five cell lines viability, CellTiter-Glo ATP luminescence, 48-72 h; max response: active compounds read low; also: potency is read from the fitted curve at half-maximal effect; as to max response: % is scaled to controls: 0 for no effect and ±100 for the full control effect
# In short: (§1)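 Cytotoxicity was measured as CellTiter-Glo ATP luminescence, read after 10 min at room temperature. Compound treatment of the cells lasted 48 or 72 hr at 37 degrees Celsius in a qHTS format.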
# [2] = tested on: HaCat; assay: as above; details: Five cell lines viability, CellTiter-Glo ATP luminescence, 48-72 h; max response: active compounds read low
# In short: as §1
# [3] = tested on: KB-3-1; assay: as above; details: Five cell lines viability, CellTiter-Glo ATP luminescence, 48-72 h; max response: active compounds read low
# In short: as §1
# [4] = tested on: NIH3T3; assay: as above; details: Five cell lines viability, CellTiter-Glo ATP luminescence, 48-72 h; max response: active compounds read low
# In short: as §1
# [5] = tested on: HACAT; assay: qHTS assay to identify novel small-molecules to repurpose for Merkel cell carcinoma treatment (AID 1296009); details: MCC and control cell lines, CellTiter-Glo viability, 72 h; series mostly up to 44.8 µM
# In short: (§2)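 Cell viability, measured as CellTiter-Glo luminescence, was normalized between DMSO and no-cell wells. The cells had been exposed to 8- or 11-point compound dilutions for 72 hr at 37 degree celsius.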
# [6] = tested on: HEK293T; assay: as above; details: MCC and control cell lines, CellTiter-Glo viability, 72 h; at 44.8 µM (top of the series) unless noted
# In short: as §2
# Also: nearly all actives have a fitted effect of over 60% in size.
smiles,measurement,setting,value
Cc1noc(=O)c2ccc(NC(=O)C(O)(CC(C)(C)c3cccc4c3OCC4)C(F)(F)F)cc12 (stereo not given),max response,[1],-10.8%
same,outcome,[2],inactive
same,outcome,[3],inactive
same,max response,[4],-1.29%
same,Potency,[5],inactive
COc1c(/C=C/C(C)(C)O)ccc2c1C(=O)OCc1cc(C)cc(O)c1O2,max response,[1],-114%
same,outcome,[2],inactive
same,max response,[3],-23.3%
same,max response,[4],2.57%
same,Potency,[5],inactive
C[C@@H]1CCN(C(=O)N2CCCC2)C[C@@H]1N(C)c1ncnc2[nH]ccc12,max response,[1],-16.9%
same,outcome,[2],inactive
same,max response,[3],6.14%
same,max response,[4],-9.02%
same,Potency,[5],inactive
COc1c2c(c(CO)c3c1C(=O)OC3)OC1(C)CCC3(O)C(C)(C)OC(=O)CCC3(C)C1C2 (stereo not given),outcome,[1],inactive
same,max response,[2],-24.1%
same,outcome,[3],inactive
same,max response,[4],-8.25%
same,outcome,[6],inactive [at 17.4 µM]
C[C@@]12CC[C@@H]3[C@@](CC[C@H]4[C@@]3(C)CCC[C@@]4(C)C(=O)O)(CC1=O)C2,max response,[1],-6.36%
same,outcome,[2],inactive
same,max response,[3],1.35%
same,max response,[4],-5.17%
same,Potency,[5],inactive
C=CC(C)(C)c1[nH]c2cc3c(cc2c1CC1NC(=O)C2=CCCN2C1=O)C=CC(C)(C)O3 (stereo not given),max response,[1],-27.4%
same,outcome,[2],inactive
same,outcome,[3],inactive
same,max response,[4],-5.01%
same,Potency,[5],inactive
C=C1C(O)CC2C(C(=O)O)=COC(O[C@@H]3O[C@H](COC(=O)/C=C/c4ccc(O)cc4)[C@@H](O)[C@H](O)[C@H]3O)C12 (stereo not given in full),outcome,[1],inactive
same,max response,[2],-10.4%
same,outcome,[3],inactive
same,max response,[4],-4.95%
same,outcome,[6],inactive [at 17.4 µM]
CC(=O)O[C@H]1CC[C@@]2(C)C(CC[C@@H](C)[C@]23Cc2c(O)cc4c(c2O3)CN([C@@H](CCC(=O)O)C(=O)O)C4=O)C1(C)C (stereo not given in full),max response,[1],-7.36%
same,outcome,[2],inactive
same,outcome,[3],inactive
same,max response,[4],2.49%
same,Potency,[5],inactive
O=C(O[C@H]1[C@@H]2C=CO[C@@H](O[C@@H]3O[C@H](CO)[C@@H](O)[C@H](O)[C@H]3O)[C@@H]2[C@@]2(CO)O[C@@H]12)c1ccccc1,max response,[1],-2.12%
same,outcome,[2],inactive
same,outcome,[3],inactive
same,max response,[4],-6.96%
same,Potency,[5],inactive
C=CC(C)(C)c1[nH]c2cc3c(cc2c1CC1NC(=O)C2CCCN2C1=O)C=CC(C)(C)O3 (stereo not given),outcome,[1],inactive
same,outcome,[2],inactive
same,max response,[3],8.42%
same,outcome,[4],inactive
same,Potency,[5],inactive
same,outcome,[6],inactive [at 17.4 µM]
COc1cc(OC)cc(C(=O)Nc2ccc(Cl)c(-c3nc4ccc(N(C)C)cc4[nH]3)c2)c1,Potency,[1],10.3 µM (active)
same,outcome,[2],inactive
same,max response,[3],2.52%
same,max response,[4],-0.734%
same,Potency,[5],inactive
COc1cc2occc2c(O[C@@H]2O[C@H](CO)[C@@H](O)[C@H](O)[C@H]2O)c1CCC(=O)O,outcome,[1],inactive
same,max response,[2],2.4%
same,outcome,[3],inactive
same,max response,[4],1.36%
same,outcome,[6],inactive [at 17.4 µM]
CNC(C)C(=O)NC(C(=O)N1CCCC1c1nc(C(=O)c2ccc(F)cc2)cs1)C1CCCCC1 (stereo not given),Potency,[1],14.6 µM (active)
same,outcome,[2],inactive; activator
same,max response,[3],-9.35%
same,outcome,[4],inactive
same,Potency,[5],inactive
O=C1NC(Cc2c[nH]c3ccccc23)C(=O)NC1Cc1cnc[nH]1 (stereo not given),max response,[1],-5.57%
same,outcome,[2],inactive
same,outcome,[3],inactive
same,max response,[4],3.67%
same,Potency,[5],inactive
O=C(O)Cc1cn(C2OCC(O)C(O)C2O[C@@H]2O[C@H](CO)[C@@H](O)[C@H](O)[C@H]2O)c2ccccc12 (stereo not given in full),max response,[1],0.817%
same,outcome,[2],inactive
same,outcome,[3],inactive
same,max response,[4],2.49%
same,Potency,[5],inactive
O=C(O)CCCCCC[C@H]1C(=O)NC(=O)N1CC[C@@H](O)C1CCCCC1,max response,[1],-1.93%
same,outcome,[2],inactive
same,outcome,[3],inactive
same,max response,[4],-5.35%
same,Potency,[5],inactive
N#Cc1c(Oc2ccc(F)c(NC(=O)Cc3cccc(C(F)(F)F)c3)c2)ccc2nc(NC(=O)C3CC3)sc12,Potency,[1],1.3 µM (active)
same,Potency,[3],16.4 µM (active)
same,Potency,[4],1.46 µM (active)
Cc1oc2ccccc2c1CNC(=O)NCc1cccs1,max response,[1],-27.1%
same,max response,[3],-11.8%
same,max response,[4],-4.16%
CC(C)C[C@H](CC(=O)NO)C(=O)N[C@H](C(=O)N[C@@H](C)C(=O)NCCN)C(C)(C)C,max response,[1],-1.44%
same,outcome,[3],inactive
same,outcome,[4],inactive
Cn1cncc1C(N)(c1ccc(Cl)cc1)c1ccc2c(c1)c(-c1cccc(Cl)c1)cc(=O)n2C (stereo not given),Potency,[1],0.259 µM (active)
same,Potency,[3],16.4 µM (active)
CC(C)NCC(C(=O)N1CCN(c2ncnc3c2C(C)CC3O)CC1)c1ccc(Cl)cc1 (stereo not given),Potency,[1],0.58 µM (active)
same,max response,[3],-24.2%
same,max response,[4],3.08%
